The source of these data is the supplement of paper PMC10127200.

Counter-ions that a name gives are not always drawn.

For one assay, the system named is FB. In words: Euclidean distance of Cell Painting phenotypic profile (signed KS, 77 features) to DMSO centroid (dimensionless distance); 5 or 10 uM (library dependent); higher = stronger phenotypic change vs DMSO (phenoactivity). As to conditions: 48 h. In short, it runs like this: (§1)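 Five cancer lines, together with a healthy fibroblast line, received library compounds for 48 h at a library-dependent 10 or 5 uM and 0.1% DMSO final. Harmony then derived 77 features from confocal 20X images (9 fields/well) of the stained cells, scoring each as a signed Kolmogorov-Smirnov statistic against same-plate vehicle wells. After plate-position correction, correlation weighting and replicate averaging at the top dose, phenoactivity was taken as each profile's Euclidean distance to the median vehicle profile.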
On to `N#C/C(=C(/N)Sc1ccc(N)cc1)c1ccccc1C(F)(F)F`, for which the Euclidean distance was found to be 1.1.

The compound `CCOc1ccc(C[C@H]2NC(=O)CCSSC[C@@H](C(=O)N3CCC[C@H]3C(=O)N[C@@H](CCCN)C(=O)NCC(N)=O)NC(=O)[C@H](CC(N)=O)NC(=O)[C@H]([C@@H](C)O)NC(=O)[C@H]([C@@H](C)CC)NC2=O)cc1` [Atosiban Acetate] yielded an Euclidean distance of 1.59.

Take `COC(=O)C1=CO[C@@H](O[C@@H]2O[C@H](CO)[C@@H](O)[C@H](O)[C@H]2O)[C@@H]2C(CO)=CC[C@H]12` [Geniposide]: the Euclidean distance came out at 0.949.

On to `C[N+](C)(C)NCCC(=O)[O-]` [Mildronate], for which the Euclidean distance is 1.1.

Turning to `CNC(=O)c1ccccc1Nc1nc(Nc2ccc(N3CCOCC3)cc2OC)ncc1Cl`, the Euclidean distance worked out at 3.92.

In the case of `OC[C@H]1O[C@@H](c2ccc(Cl)c(Cc3ccc(O[C@H]4CCOC4)cc3)c2)[C@H](O)[C@@H](O)[C@@H]1O`, the Euclidean distance is 0.912.

The subject of another assay is HEPG2. The description is as above. As to conditions: 48 h. The gist of the method:
as §1
`CC[C@H]1OC(=O)[C@@](C)(F)C(=O)[C@H](C)[C@@H](O[C@@H]2O[C@H](C)C[C@H](N(C)C)[C@H]2O)[C@](C)(OC)C[C@@H](C)C(=O)[C@H](C)[C@H]2N(CCCCn3cc(-c4cccc(N)c4)nn3)C(=O)O[C@]12C` [Solithromycin]: the Euclidean distance amounted to 2.27.

In turn, `CN1CCCC(n2nc(Cc3ccc(Cl)cc3)c3ccccc3c2=O)CC1` (configuration not stated) [Azelastine HCl] had an Euclidean distance of 1.14.

The compound `C[C@H](O)[C@H](O)[C@H]1CNc2[nH]c(N)nc(=O)c2N1` [Sapropterin Dihydrochloride] displayed an Euclidean distance of 0.542.

Consider `CN(C)c1ccc(C(=C2C=CC(=[N+](C)C)C=C2)c2ccc(N(C)C)cc2)cc1` [Crystal Violet], for which the Euclidean distance was found to be 3.45.

`Cc1cccc(-c2[nH]c(C(C)(C)C)nc2-c2ccc3c(c2)OCO3)n1` yielded an Euclidean distance of 1.99.

Consider `CCCCC1=NC2(CCCC2)C(=O)N1Cc1ccc(-c2ccccc2S(=O)(=O)Nc2noc(C)c2C)c(COCC)c1`, for which the Euclidean distance was found to be 0.445.

The compound `COC(c1ccccc1)(c1ccccc1)[C@H](Oc1nc(C)cc(C)n1)C(=O)O` [Ambrisentan] came in with an Euclidean distance of 2.03.

`CCN1CCC[C@H]1CNC(=O)c1cc(S(N)(=O)=O)ccc1OC` [Levosulpiride] yielded an Euclidean distance of 1.73.

Compound `CCCOC(C(=O)OC1CCN(C)CC1)(c1ccccc1)c1ccccc1` [Propiverine hydrochloride] yielded an Euclidean distance of 1.39.

`O=C(O)CCC(=O)c1ccc(-c2ccccc2)cc1` [Fenbufen] returned an Euclidean distance of 0.887.

Compound `O=C(Nc1ccccc1Br)N[C@@H]1CCN(c2ccc(C(F)(F)F)cn2)C1` yielded an Euclidean distance of 0.544.

Compound `C[C@]12CC[C@H](O)CC1=CC[C@@H]1[C@@H]2CC[C@]2(C)C(n3cnc4ccccc43)=CC[C@@H]12` [Galeterone] registered an Euclidean distance of 2.1.

`O=C1NC(=O)C(c2ccccc2)(c2ccccc2)N1` [Phenytoin] showed an Euclidean distance of 0.945.

On to `O=C(O)CCCN1CCC(O[C@@H](c2ccc(Cl)cc2)c2ccccn2)CC1` [Bepotastine], for which the Euclidean distance was determined as 0.595.

With `CCC[C@@H]1C[C@@H](C(=O)N[C@@H]([C@H]2O[C@H](SC)[C@H](O)[C@@H](O)[C@H]2O)[C@@H](C)O)N(C)C1` [Lincomycin HCl], the Euclidean distance is 0.457.

For the compound `CCCCCCCN(CC)CCCC(O)c1ccc(NS(C)(=O)=O)cc1` (configuration not stated) [Ibutilide Fumarate], the Euclidean distance was 1.2.

Consider `CCCCCCCCCC(=O)OC1(c2ccc(Cl)cc2)CCN(CCCC(=O)c2ccc(F)cc2)CC1` [Haloperidol Decanoate], for which the Euclidean distance is 0.961.

The compound `Nc1ccc(S(=O)(=O)c2ccc(N)cc2)cc1` [Dapson] had an Euclidean distance of 0.497.

The compound `CC(=O)OCC(=O)[C@@]12N=C(C)O[C@@H]1C[C@H]1[C@@H]3CCC4=CC(=O)C=C[C@]4(C)[C@H]3[C@@H](O)C[C@@]12C` [Deflazacort] returned an Euclidean distance of 1.58.

Regarding `COCCNCCc1cccc(Nc2ncc3c(n2)-c2ccccc2[C@H](c2ccccc2F)C3)c1` [Derazantinib(ARQ-087)], the Euclidean distance worked out at 4.56.

`CC(C)/N=c1\cc2n(-c3ccc(Cl)cc3)c3ccccc3nc-2cc1Nc1ccc(Cl)cc1` [Clofazimine] registered an Euclidean distance of 0.662.

`COc1ccc(Cl)cc1NC(=O)Nc1cc(C)nc2ccccc12` displayed an Euclidean distance of 0.631.

Compound `Cc1cccc(-c2[nH]c(C(C)(C)C)nc2-c2ccc3nccnc3c2)n1` showed an Euclidean distance of 1.48.

Take `O=S(=O)(O)c1cc(O)ccc1O` [Ethamsylate]: the Euclidean distance came to 0.713.

Consider `CCOC(=O)c1ccc(N2NC(=O)C(=Cc3ccc([N+](=O)[O-])o3)C2=O)cc1`, for which the Euclidean distance is 0.851.

`CN(CCCCCCCCCCN(C)C(=O)Oc1cccc([N+](C)(C)C)c1)C(=O)Oc1cccc([N+](C)(C)C)c1` [Demecarium Bromide] registered an Euclidean distance of 1.17.
